Assay outcomes: PubChem BioAssay, The Scripps Research Institute Molecular Screening Center
A selection: hits, their analogues and other compounds. The true share with any hit is near 3.3%.
ABHD5-PLIN5 inh: inhibitors of human ABHD5-perilipin-5 interaction. inhibition, % at 4 µM. Split G. princeps luciferase complementation, luminescence, 4 h. AID 602281. actives 0.78% (n = 360,000). Q00G26+Q8WTS1;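 active means inhibition above the mean inhibition across every tested compound plus 3 SD, cut at about 22% in these data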
PRMT1 FP inh: PRMT1 (human) inhibition, primary screen. actives 1.3% (n = 370,000). AID 652257. Q99873. recombinant PRMT1, activity-based probe fluorescence polarization. inhibition, % at 2.79 µM;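 active means inhibition above about 21% made by adding two undisclosed values, limit read from the data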
TLR9-MyD88 block: blocks human TLR9 binding to MyD88; Q9NR96+Q99836; CHO BLA complementation TLR9-MyD88, CCF4 FRET ratio; inhibition, % at 4.98 µM; actives 0.21% (n = 340,000); AID 504734;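 active means inhibition above the mean over all tested compounds plus 3 SD, cut at about 21% in these data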
TLR4-MyD88 BLA: blocks binding of human TLR4 to MyD88. O00206+Q99836. actives 0.18% (n = 200,000). HeLa CL3-4 TLR4/MyD88 BLA complementation, FRET ratio. AID 861. inhibition, % at 8.4 µM; in the data active means inhibition above about 25%
Target sequence (O00206 whole entry, looked up): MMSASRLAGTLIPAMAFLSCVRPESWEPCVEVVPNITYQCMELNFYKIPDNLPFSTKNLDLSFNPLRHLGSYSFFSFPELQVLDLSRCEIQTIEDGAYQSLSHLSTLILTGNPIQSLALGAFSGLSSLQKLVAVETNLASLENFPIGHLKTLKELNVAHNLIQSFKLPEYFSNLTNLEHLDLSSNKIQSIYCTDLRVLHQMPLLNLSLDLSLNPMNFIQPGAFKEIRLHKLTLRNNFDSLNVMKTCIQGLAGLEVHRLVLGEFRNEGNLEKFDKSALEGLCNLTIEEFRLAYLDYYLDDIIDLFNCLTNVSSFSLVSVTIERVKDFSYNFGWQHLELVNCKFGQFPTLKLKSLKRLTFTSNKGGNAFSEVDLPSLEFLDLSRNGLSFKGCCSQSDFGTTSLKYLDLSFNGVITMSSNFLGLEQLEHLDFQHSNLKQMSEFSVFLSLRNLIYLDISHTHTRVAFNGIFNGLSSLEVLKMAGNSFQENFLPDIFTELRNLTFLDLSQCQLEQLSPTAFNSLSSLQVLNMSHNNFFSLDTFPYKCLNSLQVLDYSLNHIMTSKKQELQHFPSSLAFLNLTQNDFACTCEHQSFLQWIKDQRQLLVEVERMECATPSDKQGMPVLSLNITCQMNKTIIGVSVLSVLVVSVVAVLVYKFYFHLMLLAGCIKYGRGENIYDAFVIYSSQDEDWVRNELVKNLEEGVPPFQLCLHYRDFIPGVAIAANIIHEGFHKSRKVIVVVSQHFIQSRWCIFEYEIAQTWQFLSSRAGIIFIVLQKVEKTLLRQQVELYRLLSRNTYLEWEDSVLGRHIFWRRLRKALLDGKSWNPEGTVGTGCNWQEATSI
Target sequence (Q99836 whole entry, looked up): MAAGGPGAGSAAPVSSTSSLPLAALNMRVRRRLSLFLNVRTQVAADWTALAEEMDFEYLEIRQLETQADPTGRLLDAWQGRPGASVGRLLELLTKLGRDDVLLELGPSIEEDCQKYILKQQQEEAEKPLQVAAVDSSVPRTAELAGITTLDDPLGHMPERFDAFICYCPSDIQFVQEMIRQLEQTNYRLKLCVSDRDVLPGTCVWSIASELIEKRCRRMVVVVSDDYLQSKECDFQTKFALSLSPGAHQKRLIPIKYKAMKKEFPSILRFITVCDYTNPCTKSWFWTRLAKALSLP
rCAG RNA binder: molecules binding r(CAG) RNA repeats. r(CAG) RNA repeat, TO-PRO-1 dye displacement fluorescence. actives 1.3% (n = 370,000). inhibition, % at 3 µM;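 active means inhibition above the plate cutoff, the mean of all test compounds on that plate plus 3 SD, cut at about 35% in these data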;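 further: higher means more dye released from RNA so lower well fluorescence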
NOD2-RIPK2 inh: blocks binding of human NOD2 to RIPK2; O43353; CHO BLA complementation NOD2-RIPK2, CCF4 ratio; inhibition, % at 4.98 µM; actives 0.38% (n = 360,000); AID 624267; in the data active means inhibition above about 21%
rCAG binder conf: r(CAG) RNA repeat binding, confirmation; shares compounds with rCAG RNA binder; TO-PRO-1 dye displacement fluorescence; inhibition, % at 3 µM; actives 70% (n = 4,300); AID 652065;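 active means inhibition above a per-plate cutoff, the mean inhibition of sample wells plus 3 SD, cut at about 35% in these data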;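 further: loss of TO-PRO-1 fluorescence as compound displaces dye from 1x1 AA loop RNA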
DNA CAG counter: counter-screen for rCAG RNA binders: DNA CAG dye complex inhibitors; inhibition, % at 3 µM; AID 652068; actives 94% (n = 4,300); d(CAG) DNA oligo TO-PRO-1 dye displacement, fluorescence; shares compounds with rCAG RNA binder;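 active means inhibition above its plate's cutoff, the mean test-well inhibition plus 3 SD, cut at about 4.8% in these data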;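 further: hits displace the dye from DNA and so lower well fluorescence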
DNA CAG DR: counter-screen for rCAG binders: inhibitors of DNA CAG TO-PRO-1 complex | shares compounds with rCAG RNA binder | DNA CAG/GTC duplex TO-PRO-1 dye displacement fluorescence | IC50, µM | actives 20% (n = 250); in the data active means IC50 below about 10 µM
A number is an active result; n = inactive; x = no result shown.

SMILES	ABHD5-PLIN5 inh	PRMT1 FP inh	TLR9-MyD88 block	TLR4-MyD88 BLA	rCAG RNA binder	NOD2-RIPK2 inh	rCAG binder conf	DNA CAG counter	others
O=C(CSc1ncnc2c1nnn2Cc1ccccc1F)NCC1CCCO1 (stereo not given)	n	n	n	x	n	n	x	x
CC1(C(=O)NS(=O)(=O)Cc2ccccc2)CCN1C(=O)Cc1ccc(-c2ccccc2)cc1 (stereo not given)	n	n	x	x	58	n	50	14
Cc1ccccc1C(=O)NN1C(=O)CSC1=S	n	n	n	n	n	n	x	x
CCc1nnc(NS(=O)(=O)c2ccc(NC(=O)c3ccc(C#N)cc3)cc2)s1	n	n	n	x	35.7	n	n	n
CCOC(=O)[C@]12CCCC=C1N(Cc1ccc(Cl)cc1Cl)C(=O)[C@H](CC(=O)N1CCN(C(=O)C3CC3)CC1)C2	n	n	x	x	n	n	x	x
O=C(O)CSc1cc(NS(=O)(=O)c2ccc(Br)cc2)c2ccccc2c1O	n	57	n	x	39	n	57	23
O=S(=O)(c1ccc(Cl)cc1)N1CCC2(CC1)CO2	n	n	n	n	n	n	x	x
COc1ccc([C@@H]2CC=C(C(=O)O)[C@H](c3ccc(F)cc3)N2S(=O)(=O)c2ccc(Cl)cc2)cc1	n	n	n	x	58	n	47	15
COc1cc(/C=N/NC(=O)[C@H](Cc2c[nH]c3ccccc23)NC(=O)OCC(C)C)cc([N+](=O)[O-])c1O	n	n	n	n	70.2	n	48.0	16.9
O=C1COc2ccc(C(=O)COC(=O)c3ncc(Cl)c(Cl)c3Cl)cc2N1	n	n	n	x	n	n	x	x
O=C(O)COc1ccccc1/C=N/Nc1ccc(S(=O)(=O)N2CCOCC2)cc1[N+](=O)[O-]	n	n	n	n	52	n	39	9.3
O=C(NCCCN1CCOCC1)c1sc2cc(Cl)ccc2c1Cl	n	n	n	n	n	n	x	x
COc1ccccc1NC(=O)O[C@@H]1CC[C@@]23CCCN2C(=O)CCC[C@H]3C1	x	n	x	x	x	x	x	x
COc1ccc(CN(C(=O)/C=C/C(=O)c2ccc(OC)cc2O)C(C(=O)NC2CCCCC2)c2ccncc2)cc1 (stereo not given)	n	n	n	n	n	n	x	x
NC(=O)C1CCN(c2nc(-c3ccc(N)cc3)cs2)CC1	x	n	x	x	x	x	x	x
COc1ccc(S(=O)(=O)/N=C2/NC(=O)/C(=C\c3cc(OC)c(OC)cc3[N+](=O)[O-])S2)cc1	n	n	n	n	74.8	n	63.4	23.0
Cc1cccc(NC(=O)CSCC(=O)NNC(=O)c2ccoc2C)c1	n	n	n	x	n	n	x	x
C[C@H]1[C@@H](OC(=O)N2CCOCC2)CC[C@@]23CCCN2C(=O)CCC[C@@H]13	x	n	x	x	x	x	x	x
CCOC(=O)N1CCN(C(=O)C(=O)NNC(=O)COc2ccc(Cl)cc2)CC1	n	n	n	n	n	n	x	x
Cc1ccnc(NS(=O)(=O)c2ccc(NC(=O)c3cc(-c4ccc(Br)cc4)nc4ccccc34)cc2)n1	n	n	n	n	38.6	n	72.2	32.6	DNA CAG DR=n
CSc1nc2ccccc2n1Cc1c(Cl)cccc1Cl	n	n	n	n	n	n	x	x
Cc1cccc(NC(=O)NNC(=O)c2ccc(C)c([N+](=O)[O-])c2)c1	n	n	n	n	n	n	x	x
COc1ccc(C(=O)O)cc1NC(=S)NC(=O)c1ccc(-c2ccc(Cl)cc2)o1	n	n	n	n	39.8	n	71.7	32.3	DNA CAG DR=7.69
COc1ccc(C=C2C(=O)c3ccccc3C2=O)cc1O	n	n	n	n	n	n	x	x
OCCN(Cc1ccccc1)Cc1cccc(F)c1	n	n	n	n	n	n	x	x
SMILES	ABHD5-PLIN5 inh	PRMT1 FP inh	TLR9-MyD88 block	TLR4-MyD88 BLA	rCAG RNA binder	NOD2-RIPK2 inh	rCAG binder conf	DNA CAG counter	others
O=C(NC1CCC1)c1ccc(C#Cc2cccc(F)c2)nc1	x	n	x	x	n	x	x	x
CS(=O)(=O)N(Cc1ccccc1)c1ccc(C(=O)Nc2ccccc2C(=O)O)cc1	n	n	n	x	65	n	57	13
Cc1ccc(-c2nc3ccc(Br)cn3c2Cc2ccccc2)cc1	n	n	x	x	n	n	x	x
CN[C@H]1C[C@H]2c3[nH]c4c(-c5cccc(C)c5)cccc4c3CCN2C[C@H]1[C@H](C)O	x	n	x	x	n	x	x	x
O=C(CN1CCC(NC(=O)c2ccco2)CC1)Nc1ccccc1[N+](=O)[O-]	x	x	x	n	x	x	x	x
CC(C)C[C@H](NC1(C(=O)NC2CCCCC2)CCN(C)CC1)C(=O)NCC(c1ccccc1)c1ccccc1	x	n	x	x	x	x	x	x
Cc1cc(=O)n(C(C)Cc2ccccc2)n1C(C)Cc1ccccc1 (stereo not given)	n	n	n	x	n	n	x	x
CC1CCN(c2ccc(C(=O)O)cc2NS(=O)(=O)c2ccc(C(C)(C)C)cc2)CC1	x	n	x	x	64	x	64	26
Clc1cccc(-c2nc(-c3ccc(-c4nn[nH]n4)cc3)no2)c1	n	n	n	x	36	n	62	19	DNA CAG DR=n
CCCOc1cccc(NC(=O)OC2CCN(C)CC2)c1	n	n	n	n	n	n	x	x
Cc1ccc(-n2c(O)c(/C=N/Nc3ccc(S(=O)(=O)N4CCOCC4)cc3[N+](=O)[O-])c3ccccc3c2=O)c(C)c1	n	n	n	n	66	n	88	71
Cn1c(SCC(=O)Nc2cccc3ccccc23)nc(O)cc1=O	n	n	n	n	41	n	n	n
O=C(O)CC(NC(=O)c1sc2ccccc2c1Cl)c1ccc(OC2CCCC2)cc1 (stereo not given)	n	n	n	n	58.5	n	72.8	25.1	DNA CAG DR=n
Cc1ccc(F)c(S(=O)(=O)NC(=O)C2(C)CCN2C(=O)Cc2ccc(-c3ccccc3)cc2)c1 (stereo not given)	n	n	x	x	60	n	55	18
Cc1cc(/C=C2/C(=N)N3C(=NC2=O)SN=C3S(C)(=O)=O)c(C)n1-c1ccc(F)cc1	n	n	n	n	68.6	n	79.2	46.5
CCc1oc(C(=O)O)cc1CN(CC)CC	n	n	n	n	n	n	x	x
O=C(C1CCN(Cc2cn[nH]c2-c2ccc(F)cc2F)CC1)N1CCOCC1	n	n	n	n	n	n	x	x
CCn1ccc(C(=O)NC2C(=O)N3C(C(=O)O)=C(C)CSC23)n1 (stereo not given)	n	n	n	n	n	n	x	x
COc1cc2c(oc(=O)c3cc(C)cc(OC)c32)c2c(C3OC(C)C(O)C(C)(O)C3O)ccc(O)c12 (stereo not given)	n	n	n	x	51.7	n	n	6.9
CCc1nnc(NS(=O)(=O)c2ccc(NC(=S)NC(=O)c3ccccc3)cc2)s1	n	n	n	n	65	n	51	18
CCOc1ccc(Oc2ccc(NS(=O)(=O)c3cc(C(=O)O)ccc3Cl)cc2)cc1	n	n	n	x	38	n	39	11
